Sampled rows, rich in hits. Any-hit rate of the full collection: about 3.9%.
HT1080 IDH1KD tx = toxicity to HT-1080 IDH1 knockdown cells (counter line). Potency, µM (highest dose often 46.1 µM), for inactives: top-dose activity, negative = toxicity, most hits filed as cytotoxic. hit rate 2% among 360,000. HT-1080 IDH1 knockdown viability, ATP luminescence, 48 h. AID 686971;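 also: 0% = DMSO wells and -100% = cell-free medium wells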
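Cytotoxicity counter-line: IDH1KD HT-1080, 48 h, CellTiter-Glo. Curves classed by r2, magnitude and activity.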
HepG2 tox = kills HepG2 cells in TGF-b inhibitor counter-screen; HepG2 CAGA-GFP viability, ATP luminescence, 18 h; Potency, µM (titrated, usually from 46.1 µM), without a hit: at the top dose activity change, negative = cytotoxicity, hits mostly cytotoxic; hit rate 0.76% among 410,000
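CellTiter-Glo luminescence gave cytotoxicity after 18 hours at 37 degrees C. The cells were HepG2 CAGA-GFP in 1% FBS DMEM, stimulated with 500 pg/mL TGF-beta after compound addition. %Activity was normalised to no-cell wells (complete cell-killing) and DMSO (no toxicity), and curves were fitted and classified.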
TGFb inhibitor = blocks TGF-b signaling | AID 588855 | hit rate 1.2% among 410,000 | HepG2 CAGA-GFP TGF-b/SMAD3 reporter, GFP fluorescence, 18 h; TGF-beta stimulated, 500 pg/mL final | Potency, µM (titrated, usually from 46.1 µM), for the others: at the top dose activity, negative = inhibition, usual class: inhibitors; also: % is scaled to controls: 0 for no effect and ±100 for the full control effect; nearly all actives have a fitted effect of over 65% in size
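First, reporter cells (HEPG2 CAGA-GFP) rested 2 h at 37 degrees C. Next, compounds were pinned in and TGF-beta added to 500 pg/mL final. After 18 h, GFP was imaged per cell and summed per well.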
HT1080-NT tox = kills 2HG-producing HT-1080-NT fibrosarcoma cells. HT-1080-NT fibrosarcoma viability, CellTiter-Glo ATP luminescence, 48 h. Potency, µM (titrated, usually from 46.1 µM), for the others: at the highest dose activity, negative = less viability, most hits filed as cytotoxic. hit rate 1.6% among 360,000. AID 686970;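 also: NT is the 2HG producing partner of a matched IDH1 knockdown line; 0% = DMSO-treated cells and -100% = media-only wells without cells; nearly all actives have a fitted effect of over 55% in size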
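HT-1080-NT; 750 cells/well; 5% FBS RPMI; 48 h compound, 37 degrees C; CellTiter-Glo luminescence; curve fitting and curve-class assignment.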
ATXN2 expr inh = reduces ATXN2 reporter expression in HEK-293 cells; HEK-293 ATXN2-luciferase reporter, luminescence, 24 h; Potency, µM (top dose mostly 57 µM), without a hit: at the top dose activity change, negative = inhibition, hits mostly inhibitors; hit rate 0.72% among 360,000; AID 1745845; also: % is scaled to controls: 0 for no effect and ±100 for the full control effect; nearly all actives have a fitted effect of over 55% in size
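qHTS (up to 57 uM final) was run with 24 h compound exposure of reporter cells at 37 °C. Each well was multiplexed: SteadyGlo luminescence measured ATXN2-luciferase expression after a fluorogenic Gly-Phe-AFC viability readout (25 uM final).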
S2 tox = cell viability loss in ATXN counter-screen. S2 cells (HEK-293 line with an ATXN2-luciferase reporter) viability, CellTiter-Fluor protease fluorescence, 24 h. Potency, µM (doses to about 56.7 µM), most hits filed as cytotoxic. hit rate 0.49% among 400,000. AID 651635; also: nearly all actives have a fitted effect of over 40% in size
An asterisk follows results filed as active; i = inactive; u = inconclusive; x = no result given; ! = not confirmed by another sample; [ ] = dose if it differs, or a comment. Calls follow the shape of the dose curve; as a rule, active = well fitted curve in the direction sought with a large enough effect; inconclusive = small, poorly fitted or top-dose-only effect, or another doubt; inactive = no such curve, though single readings can be large; an effect the other way counts as inactive or inconclusive. Potency is read from the fitted curve at half-maximal effect.

SMILES | HT1080 IDH1KD tx | HepG2 tox | TGFb inhibitor | HT1080-NT tox | ATXN2 expr inh | S2 tox
Oc1cccc2[nH]ccc12 | x | x | x | x | 8% | i
CCOC(=O)c1ccc(Nc2cc(C)nc(-c3ccccc3)n2)cc1 | 18µM* | 2% | -22% | 16µM* | x | i
COCCNC(=O)c1onc(CSc2cccc(OC)c2)c1C(=O)NCCOC | 4% | 1µM* | -6% | u | -2% | i
CCOC(=O)c1c(NC(=O)/C=C/C(=O)O)sc(C)c1-c1ccc(C(C)(C)C)cc1 | 5.8µM* | 13µM* | u | 8.2µM* | -13%[11.3 µM] | u
Cc1cccc(NC(=O)CC(=O)Nc2cccc(C)c2)c1 | -14% | -28% | 2% | -10% | -5% | u
Cc1ncc2c(c1CNC(=O)c1ccccc1F)CCN(C(=O)c1[nH]c3ccc(Cl)cc3c1C)C2 | x | x | x | x | x | i
C[C@@H]1[C@H](C)CC[C@]2(C(=O)O)CC[C@]3(C)C(=CC[C@@H]4[C@@]5(C)CC[C@H](O)C(C)(C)[C@H]5CC[C@]43C)[C@@H]12 | x | x | x | x | 56µM* | x
CCc1ccccc1NC(=O)Nc1nnc(N(C)Cc2ccccc2)s1 | x | -13% | 13µM* | x | x | x
C=C(C(=O)O)c1ccc2ccccc2c1 | x | 0% | 3% | x | x | x
CCn1ccc2c(OCC(=O)Nc3ccccc3C(F)(F)F)cccc2c1=O | x | -8% | -18% | x | u | u
CCOc1ccc(NC(=O)/C=C\C(=O)N(c2ccc(C(C)C)cc2)C(C(=O)NCc2ccco2)c2ccc(F)cc2)cc1 (stereo not given) | x | -41% | u | x | x | x
NC(=O)c1oc2ccccc2c1NC(=O)c1ccc(F)cc1 | -5% | 31% | -19% | 0% | -6% | i
CCCc1nc2c3ccccc3ccn2c1Cc1ccc(C)cc1 | u | -27% | u | u | 57% | u
Cc1cc2nc(/C=C/c3cccnc3)[nH]c2cc1C | 0.58µM* | 9% | u | 0.52µM* | x | i
COc1ccc(OC)c(C2C(C#N)=C(N)Oc3cc(N)ccc32)c1 (stereo not given) | 3% | -18% | -4% | -3% | 8% | i
COc1cc(/C=N/O)cc(Br)c1OCc1ccc(Cl)cc1 | u | 13µM* | u | u | u | i
CCOc1cc(C(=O)Nc2cc(C)ccn2)cc(OCC)c1OCC | -23% | -19% | -1% | -17% | 15% | i
O=C1c2cccc3cccc(c23)C(=O)N1CC1CCN(CC(O)COCc2ccc3c(c2)OCO3)CC1 (stereo not given) | 21µM* | -2% | u | 21µM* | -28% | u
CNC(=S)N/N=C/c1c(C)nn(-c2ccccc2)c1Cl | 8.9µM* | -2% | 12% | u | 68% | i
Cc1cccc(N2CCN(C(=O)c3ccc(N4CCCC4=O)cc3)CC2C)c1 (stereo not given) | -15% | -9% | 2% | -4% | -10% | i
COc1cc(/C=C(\C#N)c2nc3ccccc3[nH]2)cc(Br)c1OCc1ccc(F)cc1 | 0% | -28% | 6% | 1% | -11% | i
C[C@]12c3[nH]c4ccccc4c3CCN1C(=O)C(CC(=O)NCc1cccc(C(F)(F)F)c1)C[C@@H]2C(=O)N1CCOCC1 (stereo not given in full) | -3% | -28% | -32% | 1% | -1% | i
O=C(CSc1c2c(nc3cc(Cl)ccc13)CCCC2)NCCN1CCOCC1 | 0% | -11% | -8% | -1% | -21% | i
COc1cccc(N2C(=O)CSC23C(=O)N(CC(=O)Nc2cc(C)ccc2C)c2ccccc23)c1 (stereo not given) | x | -6% | -4% | x | 8% | u
CC(C)=CCC/C(C)=C/CNC(=O)C[C@H]1C[C@H](C(=O)N2CCCCC2)[C@@]2(C)c3[nH]c4cc(-c5ccco5)ccc4c3CCN2C1=O | u | -21% | u | u | u | u
SMILES | HT1080 IDH1KD tx | HepG2 tox | TGFb inhibitor | HT1080-NT tox | ATXN2 expr inh | S2 tox
CCOC(=O)N/N=C\c1ccc([N+](=O)[O-])s1 | u | -49% | 22µM* | -17% | u | u
COC(=O)c1c(C)oc2ccc(N(C(=O)c3ccncc3)S(=O)(=O)c3ccc(C)cc3)cc12 | 2.6µM* | -30% | u | 2.6µM* | -20% | u
CC(=O)c1ccc(NC(=O)c2noc(C(C)C)c2[N+](=O)[O-])cc1 | 3% | 5% | 7% | 8% | 24% | i
CC(=O)CC/C=C(\C)CC/C=C(\C)CC/C=C(\C)CCC=C(C)C | x | x | x | x | 7% | i
O=C(/C=C/c1cccc([N+](=O)[O-])c1)N1CCN(c2ccccn2)CC1 | 15% | -11% | -1% | 19% | -2% | i
CCCCCCCCCCCCCCC[C@@H](O)[C@@H](N)CO | 21% | -4% | -5% | 18µM* | 0% | u
COc1cccc(-c2sc3cc(OC)c(OC)cc3c2-c2ccc(OCCN3CCCCC3)cc2)c1 | 16µM* | 13µM* | u | u | -21% | 40µM*
COc1ccc(CN2CCOc3c(O)cc(-c4cc(C)c5ccc(F)cc5n4)cc3C2)c(O)c1 | x | x | x | x | x | i
O=c1cnnc(N/N=C/c2ccccn2)[nH]1 | 1.3µM* | -24% | -30% | u | 1.8µM* | u
Cc1ccc(-c2cc(-c3ccccc3C)[nH]n2)c(O)c1 | 18µM* | -50% | u | 21µM* | 49% | i
O=c1cc(N2CCCCC2)c(-c2ccccc2)nn1Cc1ccccc1 | u | 3% | u | -30% | -12%[11.3 µM] | x
